For one assay, the target named is Furin (Homo sapiens) (UniProt P09958). Put plainly: Furin counterscreen qHTS for Zika virus inhibitors (AID 1347149). Note: nearly all actives have a fitted effect of over 70% in size. Note: potency is the fitted concentration of half-maximal effect. The procedure, abridged:
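Counterscreen measures cleavage of 2 microM BOC-RVRR-AMC, below its ~15 microM Km, by 5 nM full-length human furin at pH 7.0 after a 15-min compound preincubation. Inhibition derives from the 15-min fluorescence increase at 37C.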

For assay [1], the system named is Zika virus NS2B-NS3 protease (linked construct). Briefly: Confirmatory screen NINDS AMC qHTS for Zika virus inhibitors (AID 1347152). Note: nearly all actives have a fitted effect of over 70% in size. Note: potency is the fitted concentration of half-maximal effect. The procedure, abridged:
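Linked NS2B-NS3 protease, 1 nM, in 10 mM Tris-HCl pH 8.0, 0.01% Tween 20; compounds preincubated 15 min at room temperature. Nle-KRR-AMC 10 microM (Km 18.3 µM); 15-min fluorescence change (340/450 nm) fitted to 4-parameter Hill.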
(Quantitative high-throughput screening tests each substance at several concentrations.)

Assay [2] concerns Zika virus NS2B-NS3 protease (unlinked complex). Briefly: Confirmatory screen GU AMC qHTS for Zika virus inhibitors (AID 1347153).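 For Potency: enzyme at 25 nM with substrate at 10 µM below its Km of 18.3 µM; potency is the fitted concentration of half-maximal effect.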 Note: nearly all actives have a fitted effect of over 70% in size. The procedure, abridged:
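Noncovalent NS2B hydrophilic domain/NS3 protease complex (25 nM) in 10 mM Tris-HCl pH 8.0, 0.01% Tween 20 was preincubated 15 min at room temperature with compounds. Then 10 µM AMC substrate (Km 18.3 µM) was added; fluorescence was read over 15 min and fitted to a 4-parameter Hill equation.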

Assay [3] deals with Zika virus NS2B-NS3 protease. Put plainly: Primary screen GU AMC qHTS for Zika virus inhibitors (AID 1347154). Note: nearly all actives have a fitted effect of over 70% in size. Note: potency is the fitted concentration of half-maximal effect. The method, boiled down: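 Unlinked Zika NS2B hydrophilic domain/NS3 protease domain noncovalent complex (25 nM final) in 10 mM Tris-HCl pH 8.0, 0.01% Tween 20, with AMC peptide substrate. Fluorescence (ex 340, em 450 nm) change over 15 min, room temperature; percent inhibition fitted to 4-parameter Hill equation.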

The nature of assay [4]: Confirmatory screen GU Rhodamine qHTS for Zika virus inhibitors qHTS (AID 1347157). The procedure, abridged: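 Enzyme 25 nM in Tris-HCl pH 8.0 + 0.01% Tween 20; compounds up to 114 microM, 15 min RT dark; + Rhod110 substrate 1.5 microM; read t0 and 15 min; delta fluorescence → % inhibition → 4-parameter Hill fit.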
The nature of assay [5]: ZIKV-mCherry secondary qHTS for Zika virus inhibitors (AID 1347158). Note: top concentration of the series differs between compounds. An excerpt: Assay Submitters (PI): Avindra Nath, Ph.D., National Institute of Neurological Disorders and Stroke (NINDS), Bethesda, MD Radhakrishnan Padmanabhan, Ph.D., Georgetown University (GU), Washington D.C. Zika Virus causes congenital defects, including microcephaly and is associated with Guillain-Barre syndrome, eningoencephalitis and myelitis in infected adult. […] Using a target-based approach, we hope to establish a screening paradigm to uncover novel, cell-active NS2B-NS3 protease (Zika Virus) specific inhibitors from NCATS' collection of small molecules using qHTS. […] Four assay panel was created to identify potential Zika Virus inhibitors. Namely, (1) GU unlinked NS2B-NS3 AMC tagged protease qHTS, (2) GU unlinked NS2B-NS3 Rhodamine tagged protease qHTS, (3) NINDS linked NS2B-NS3 AMC tagged protease qHTS, (4) NINDS linked NS2B-NS3 Rhodamine tagged protease qHTS. Active compounds were re-acquired and re-screened to confirm inhibition. Inhibitors were further screened against various confirmatory and counterscreens in dose response format. […] A DAPI (mCherry counterscreen) which determine Vero cell toxicity was used to exclude false positive compounds. […] Early Translation Branch (ETB) National Center for Advancing Translational Sciences (NCATS), Rockville, MD National Institute of Health (NIH), Bethesda, Maryland
384 well ZIKV-mCherry Assay: We have developed a new orthogonal imaging assay in 384-well plate format, which uses recombinant virus ZIKV-mCherry in Vero cells. […] The TIFFs were quantitated using the canned Multi Target Analysis protocol (GE Investigator Workstation software v3.7.2). […] A recombinant Zika viral infection was monitored in the Cy5 channel (cells) using a 2 microm collar dilation from the nuclear bitmap. mCherry objects with an average nuclear RFU intensity above 450 (3 stdev above mean negative control wells) were considered "mcherry positive" and data was analyzed by percent infection rate.

Assay [6] deals with Zika virus NS2B-NS3 protease (unlinked complex). Briefly: Primary screen GU Rhodamine qHTS for Zika virus inhibitors: Unlinked NS2B-NS3 protease assay (AID 1347159). Note: nearly all actives have a fitted effect of over 60% in size. Note: potency is the fitted concentration of half-maximal effect. The procedure, abridged:
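Buffer 10 mM Tris-HCl pH 8.0, 0.01% Tween 20. Unlinked protease 25 nM; compound preincubation 15 min, RT, protected from light. Substrate Rhod110, 1.5 microM; ~15% conversion in 15 min.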

Results filed as inconclusive are left out. Activity calls are given as the source filed them. Calls come from the whole dose curve; as a rule, active = well fitted curve in the direction sought with a large enough effect; inconclusive = small, poorly fitted or top-dose-only effect, or another doubt; inactive = no such curve, though single readings can be large; an effect the other way counts as inactive or inconclusive.

Furin (Homo sapiens), sequence (P09958 whole entry, looked up): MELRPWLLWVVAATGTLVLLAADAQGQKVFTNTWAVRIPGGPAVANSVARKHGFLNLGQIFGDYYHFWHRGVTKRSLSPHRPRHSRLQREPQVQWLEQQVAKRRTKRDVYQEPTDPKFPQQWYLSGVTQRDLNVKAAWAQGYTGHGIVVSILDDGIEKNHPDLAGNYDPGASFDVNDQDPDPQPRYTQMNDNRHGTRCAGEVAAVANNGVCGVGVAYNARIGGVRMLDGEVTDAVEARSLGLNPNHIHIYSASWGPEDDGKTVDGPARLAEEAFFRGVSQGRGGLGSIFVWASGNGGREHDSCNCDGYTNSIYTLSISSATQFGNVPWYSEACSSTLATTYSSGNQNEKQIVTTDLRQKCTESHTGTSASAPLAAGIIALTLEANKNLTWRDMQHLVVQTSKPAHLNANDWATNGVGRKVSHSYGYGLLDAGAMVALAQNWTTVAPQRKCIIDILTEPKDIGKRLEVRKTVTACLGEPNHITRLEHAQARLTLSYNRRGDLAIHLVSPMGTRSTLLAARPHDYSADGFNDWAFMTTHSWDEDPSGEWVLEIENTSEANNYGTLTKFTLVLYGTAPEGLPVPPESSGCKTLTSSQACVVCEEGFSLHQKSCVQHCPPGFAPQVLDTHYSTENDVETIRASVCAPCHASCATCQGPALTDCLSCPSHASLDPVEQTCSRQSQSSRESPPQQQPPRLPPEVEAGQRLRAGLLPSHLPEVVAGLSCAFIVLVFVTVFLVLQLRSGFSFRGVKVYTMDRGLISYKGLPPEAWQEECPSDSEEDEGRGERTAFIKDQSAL

Consider `O=C(Nc1cccc2c(=O)cc(-c3nn[nH]n3)oc12)c1ccc(OCCCCc2ccccc2)cc1`, for which the Potency in the assay with Furin (Homo sapiens) was 30.4 µM (active); in assay [1], 5.41 µM (active); in assay [2] it was 6.81 µM (active); in assay [3], 8.91 µM (active).

As to `COc1cc(Cl)cn2c(-c3cccc(NC4CNC4)n3)cnc12`, the Potency (with Furin (Homo sapiens); in assay [1]) was 27.1 µM (active) throughout. The Potency result in assay [2] was “inactive”.

As to `CNC(=O)[C@H](Cc1ccccc1)NC(=O)[C@H](CC(C)C)[C@H](CSc1cccs1)C(=O)NO`, in assay [3], the Potency result was “inactive”.

On to `COc1ccc(-c2oc3c(CC=C(C)C)c(O)cc(O)c3c(=O)c2O)cc1`, for which the Potency entry in assay [3] is “inactive”.

`CCNC(=O)[C@H]1O[C@@H](n2cnc3c(N)nc(NCCc4ccc(CCC(=O)O)cc4)nc32)[C@H](O)[C@H]1O`: the Potency result in assay [3] was “inactive”.

As to `CCC=CC[C@H]1C(=O)CC[C@@H]1CC(=O)OC`, the Potency result in assay [3] was “inactive”.

Take `CCCCOCCOc1nc(-c2ccc(C(=O)O)c(F)c2)sc1C`: the Potency is 12.1 µM (active) in the assay with Furin (Homo sapiens), 19.2 µM (active) in assay [1] and 12.1 µM (active) in assay [2].

Regarding `COc1cc(Nc2nc3ccccc3nc2NS(=O)(=O)c2ccc(NC(=O)c3ccc(C)c(OC)c3)cc2)cc(OC)c1`, the Potency in assay [1] was 6.98 µM (active); in assay [2], 5.55 µM (active); in assay [4], 1.39 µM (active); in assay [6] it was 1.78 µM (active). Also, the Potency result in assay [3] was “inactive”. Besides, in assay [5], the compound was called inactive.

`CCN(CC)CCCCNc1nc2cc(Cl)c(Cl)cc2nc1-c1ccc(-c2cccs2)s1`: in assay [3], the Potency result is “inactive”.

Consider `CN1[C@H]2CC[C@H]1CC(OC(=O)c1c[nH]c3ccccc13)C2` (stereo partly drawn), for which the Potency entry in assay [3] was “inactive”.

Take `CC[C@H](C)C(=O)O[C@H]1C[C@H](O)C=C2C=C[C@H](C)[C@H](CC[C@@H](O)C[C@@H](O)CC(=O)O)[C@H]21`: in assay [3], the Potency entry was “inactive”.

Regarding `O=C(NC[C@H](O)CO)c1ccncc1Nc1ccc(I)cc1F`, the Potency result in assay [3] was “inactive”.

Turning to `CC[C@H](C)n1cc(C)c2c(C(=O)NCc3c(C)cc(C)[nH]c3=O)cc(-c3ccc(N4CCNCC4)nc3)cc21`, the Potency in the assay with Furin (Homo sapiens) is 27 µM (active); in assay [1] it was 27.1 µM (active); in assay [2], 27.1 µM (active); in assay [3], 21.5 µM (active).

For the compound `CC(C)C[C@@H](N)[C@H](O)C(=O)N[C@H](C(=O)N[C@H](C(=O)N[C@@H](CC(=O)O)C(=O)O)C(C)C)C(C)C`, the Potency result in assay [3] was “inactive”.

`N#Cc1ccc(Oc2ccc3c(c2)COB3O)cc1`: in assay [3], the Potency entry was “inactive”.

For `CC(C)C[C@H](NC(=O)c1cc2ccccc2s1)C(=O)N1CCN(C(=O)[C@H](CO)NS(=O)(=O)c2ccc(Cl)cc2Cl)CC1`, the Potency entry in assay [3] was “inactive”.

Regarding `N#CC1(c2cccc(C(=O)Nc3cc(Oc4ccc5nc(NC(=O)C6CC6)sc5n4)ccc3F)c2Cl)CC1`, the Potency entry (with Furin (Homo sapiens); in assay [1]; in assay [2]) was “inactive” throughout. The Potency in assay [3] was 21.5 µM (active); in assay [4], 22.1 µM (active); in assay [6] it was 22.4 µM (active).

Turning to `N#CC(c1ccc(Cl)cc1)c1c(Cl)cc(-n2ncc(=O)[nH]c2=O)cc1Cl` (stereo not drawn), the Potency in assay [1] and in assay [2] was 21.5 µM (active) throughout.

Regarding `O=C(c1ccc(C(=O)N2CCC(N3CCCC3)CC2)c(Nc2ccccc2)c1)N1CCC(N2CCCC2)CC1`, the Potency entry in assay [3] was “inactive”.

As for `Cc1nc(C(=O)NCC(=O)O)c(O)c2ccc(Oc3ccccc3)cc12`, the Potency in assay [1] is 21.5 µM (active); in assay [3], 21.5 µM (active); in assay [4] it was 44.1 µM (active); in assay [6] it was 22.4 µM (active).

In the case of `COc1cc2nccc(Oc3ccc(NC(=O)Nc4ccc(F)cc4F)c(F)c3)c2cc1OC`, in assay [3], the Potency result was “inactive”.

With `C[C@H]1O[C@@H](n2cc(F)c(=O)[nH]c2=O)[C@H](O)[C@H]1O`, in assay [3], the Potency entry is “inactive”.

On to `O=C(O)CCC=CCC[C@@H]1[C@H](N2CCCCC2)[C@@H](O)C[C@@H]1OCc1ccc(-c2ccccc2)cc1`, for which, in assay [3], the Potency entry was “inactive”.

Consider `Nc1ccn([C@@H]2O[C@H](CO)[C@@H](O)[C@H]2O)c(=O)n1`, for which the Potency result in assay [3] was “inactive”.

In the case of `CC(C)(CO)[C@@H](O)C(=O)NCCC(=O)O`, in assay [3], the Potency result is “inactive”.

`O=C(CCCN1CCN(c2ccc(F)cc2)CC1)NC1c2ccccc2CSc2ccccc21` (stereo not drawn): the Potency entry in assay [3] and in assay [6] was “inactive” throughout.

Turning to `CC1=C(C(=O)Nc2cc3cn[nH]c3cc2F)C(c2ccc(C(F)(F)F)cc2)CC(=O)N1` (stereo not drawn), the Potency result in assay [3] and in assay [6] was “inactive” in each case.

With `O=C1C(c2c(O)[nH]c3ccccc23)=Nc2ccccc21`, the Potency entry in assay [3] and in assay [6] was “inactive” each time.

As for `Cc1cc2c(cc1C1(c3ccc(C(=O)O)cn3)CC1)C(C)(C)CCC2(C)C`, the Potency result in assay [3] was “inactive”. The Potency in assay [6] is 10 µM (active).

Take `CN(C)c1nc(Cc2ccc(NC(=O)c3ccc(C(F)(F)F)cc3)cc2)nc(N(C)C)c1CC(=O)O`: the Potency entry in assay [3] and in assay [6] was “inactive” in each case.

Take `CN1CCc2c(n(Cc3ccc(C(=O)NO)cc3)c3ccccc23)C1`: the Potency result in assay [3] and in assay [6] was “inactive” in each case.

`CCN1CCC(n2cc(CNc3cc(Cl)c4ncc(C#N)c(Nc5ccc(F)c(Cl)c5)c4c3)nn2)CC1`: the Potency entry in assay [3] and in assay [6] was “inactive” in each case.

As for `Nc1ncnc2c1c(-c1cccc(OCc3ccccc3)c1)cn2C1CC(CN2CCC2)C1` (stereo not drawn), the Potency entry in assay [3] and in assay [6] was “inactive” throughout.

As for `C[C@@H]1[C@H](C)CC[C@]2(C(=O)O)CC[C@]3(C)C(=CC[C@@H]4[C@@]5(C)CC[C@H](O)C(C)(C)[C@H]5CC[C@]43C)[C@@H]12`, the Potency result in assay [3] was “inactive”.

As to `Cc1nc2c([nH]1)CCN(C(=O)c1ccc(NC(=O)c3ccccc3-c3ccccc3)cc1)c1ccccc1-2`, the Potency result in assay [3] and in assay [6] was “inactive” in each case.

The record behind these values is PubChem BioAssay (NCATS).
